Laboratory results reported in PubChem BioAssay (NCI).
About 79,000 compounds went through this panel and 15% of them were active in at least one assay; those are over-represented in the sample as a whole. Values without a mark were called inactive. Active and inactive are the calls of the source. No stated cut-off is given here; in the data, active means growth inhibition above about 70%; inactive means the rest.

Assay: NCI Yeast Anticancer Drug Screen. Data for the CLN2oe strain (AID 163);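 further: 0% = growth of vehicle-only control cultures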
Conditions: S. cerevisiae CLN2oe strain, hits give high values
Method: Growth inhibition of yeast strains with defined genetic alterations is measured as a screen for potential anti-cancer activity. Selected strains with alterations in DNA damage repair or cell cycle control were exposed to compounds and growth inhibition was measured relative to vehicle treated controls. The strain used in this assay is CLN2oe

Work on `COc1ccc(/C=C/C(=O)c2ccccc2)cc1OC` yielded a growth inhibition (at 1.2 µM) of 12%, a growth inhibition (at 3.7 µM) of 3% and a growth inhibition (at 11.0 µM) of 19%. For the same molecule, the growth inhibition (at 33.0 µM) was 37% and the growth inhibition (at 100.0 µM) was 97% (active).

Work on `Cc1cccc[n+]1C1CCc2c(ccc3ccccc23)C1=O` (stereo not given) yielded a growth inhibition (at 1.2 µM) of -6%, a growth inhibition (at 3.7 µM) of -3% and a growth inhibition (at 11.0 µM) of -5%. The growth inhibition (at 33.0 µM) was -1% and the growth inhibition (at 100.0 µM) was 48%.

For `CC(C)(C)C1=CC(=CC=C2C=CN(CCCCCCCCCCCO)C=C2)C=C(C(C)(C)C)C1=O`, the growth inhibition (at 1.2 µM) was -8%, the growth inhibition (at 3.7 µM) was 10% and the growth inhibition (at 11.0 µM) was 99% (active). For the same molecule, the growth inhibition (at 33.0 µM) was 98% (active) and the growth inhibition (at 100.0 µM) was 97% (active).

In the case of `CCCCOP(=O)(CCCP(=O)(OCCCC)OCCCC)OCCCC`, the growth inhibition (at 1.2 µM) is reported as 1%, the growth inhibition (at 3.7 µM) is reported as -3% and the growth inhibition (at 11.0 µM) is reported as 7%. For the same molecule, the growth inhibition (at 33.0 µM) was 29% and the growth inhibition (at 100.0 µM) was 81% (active).

With `CCN(CC)CCOc1cc(C)c2cc(Cc3ccccc3)ccc2n1` the growth inhibition (at 1.2 µM) was -4%, the growth inhibition (at 3.7 µM) was -9% and the growth inhibition (at 11.0 µM) was 0%. It also gave a growth inhibition (at 33.0 µM) of 15% and a growth inhibition (at 100.0 µM) of 52%.

In the case of `COC(=O)C1=C(C(=O)OC)C(C(=O)OC)C(C(=O)OC)C(C(=O)OC)(C(=O)OC)C(C(=O)OC)=C1C(=O)OC` (stereo not given), the growth inhibition (at 1.2 µM) is reported as -11%, the growth inhibition (at 3.7 µM) is reported as -21% and the growth inhibition (at 11.0 µM) is reported as -26%. The growth inhibition (at 33.0 µM) was -7% and the growth inhibition (at 100.0 µM) was -1%.

Molecule `O=C(O)c1cc2ccc(Cl)cc2c(O)c1C1=CCCCC1` has a growth inhibition (at 1.2 µM) of 17%, a growth inhibition (at 3.7 µM) of -2% and a growth inhibition (at 11.0 µM) of 4%. The growth inhibition (at 33.0 µM) was 40% and the growth inhibition (at 100.0 µM) was 71% (active).

Work on `O=C(NNc1ccccc1)c1ccc(Cl)c(Cl)c1` yielded a growth inhibition (at 1.2 µM) of -7%, a growth inhibition (at 3.7 µM) of -3% and a growth inhibition (at 11.0 µM) of 0%. For the same molecule, the growth inhibition (at 33.0 µM) was 14% and the growth inhibition (at 100.0 µM) was 40%.
